The record followed here is the OligoGym collection.
Further: reference of the scale not given here.

In the first assay the target is IKBKAP. Briefly: pooled miR-30 sensor sort-seq; sequence = guide strand. The note with it: shRNA.
In the case of TAATTCATTAACATCTACCAGA, the sensor-assay potency score (higher = more potent) was -0.538.

Take TATAACTTCAGAGCTTCGTTAT: the sensor-assay potency score (higher = more potent) was -0.855.

As to TTGTCTATAGTAAACCGCTGAT, the sensor-assay potency score (higher = more potent) was -0.619.

As to TTGAATATCCCTGAACTCCAGG, the sensor-assay potency score (higher = more potent) is -0.562.

The sequence TAGCATCGCAGACAAGGTCTAT gave a sensor-assay potency score (higher = more potent) of -0.408.

Turning to TTTGTCTATAGTAAACCGCTGA, the sensor-assay potency score (higher = more potent) was -0.157.

TCTTCGTGACATCTTCTTCTTT had a sensor-assay potency score (higher = more potent) of -0.422.

TTCTTCTGTTGATCTTTGGTGG yielded a sensor-assay potency score (higher = more potent) of -0.174.

TTGCAGTAGAATTGGGACCTAG had a sensor-assay potency score (higher = more potent) of -0.443.

As to TATTTGTCTATAGTAAACCGCT, the sensor-assay potency score (higher = more potent) was -0.467.

TTCTGAACCAATGAGCACCGTC came in with a sensor-assay potency score (higher = more potent) of -0.483.

The target of a further assay is IKBKB. Described as above. As to conditions: shRNA.
In turn, TAAGTCCACAATGTCGGTCTGC came in with a sensor-assay potency score (higher = more potent) of -0.424.

Regarding TTTCCTGATTGTGCCATCGGAT, the sensor-assay potency score (higher = more potent) was -0.945.

Take TAAGTTTAAGATGTCATCCAGG: the sensor-assay potency score (higher = more potent) is -0.453.

With TTCGCTAACAACAATGTCCACC, the sensor-assay potency score (higher = more potent) is -0.709.

TTGCTTGCTCCTCTAGGTCGTC: the sensor-assay potency score (higher = more potent) is -0.796.

In the case of TTGCTCGCTGTACTTCTCCAGG, the sensor-assay potency score (higher = more potent) is -0.598.

Consider TCTTCTTCCGTCTGTAACCAGC, for which the sensor-assay potency score (higher = more potent) is -1.13.

TTGCTCCTCTAGGTCGTCCAGC: the sensor-assay potency score (higher = more potent) is -1.32.

Turning to TTTTGTGTATTAACCTCTGTTC, the sensor-assay potency score (higher = more potent) is -0.501.

Sequence TAGTCTCCTGTACAGCTCCCTT showed a sensor-assay potency score (higher = more potent) of -1.81.

As for TTGAAAACTTCACCGTTCCATT, the sensor-assay potency score (higher = more potent) was -0.697.

With TTTGAATTGGACACTGTCCAGT, the sensor-assay potency score (higher = more potent) is -0.0592.

Another assay has as its target IKBKG. Described as above. As to conditions: shRNA.
TGTGGTTGTCGTATTCTTGGAA registered a sensor-assay potency score (higher = more potent) of 0.455.

The sequence TTTGCTGTACTCCCTCTGCAGC had a sensor-assay potency score (higher = more potent) of -0.913.

TTCAGTTTGCTGTACTCCCTCT gave a sensor-assay potency score (higher = more potent) of -0.286.

TCGTATTCTTGGAAGAGCTGGT returned a sensor-assay potency score (higher = more potent) of 0.277.

TACGTCCTGATCTGCTGCCGGG came in with a sensor-assay potency score (higher = more potent) of -1.55.

TTAGTGGCAGCCTCCAAGCGAC: the sensor-assay potency score (higher = more potent) is -1.14.

Sequence TTTGAGATCTTCCAGCTGCATT displayed a sensor-assay potency score (higher = more potent) of -1.36.

TTCCTCATGTCCTCGATCCTGG: the sensor-assay potency score (higher = more potent) was -0.0606.

Sequence TCACAATCTTGTGCTGCTCGGC had a sensor-assay potency score (higher = more potent) of -0.555.

In the case of TTATCGATCACCTCCTGTTTGG, the sensor-assay potency score (higher = more potent) was -0.717.

TTGGAAATGCAGAAGCTCCTCG had a sensor-assay potency score (higher = more potent) of 0.49.

In turn, TTGCACATGAGGAACTCCTTCT had a sensor-assay potency score (higher = more potent) of 0.171.

In a further assay the target is IL10. The assay is described as above. The note with it: shRNA.
In turn, AAGAAAGTCTTCACTCTGCTGA showed a sensor-assay potency score (higher = more potent) of 0.0469.

On to ATTAAAGGCATTCTTCACCTGC, for which the sensor-assay potency score (higher = more potent) was -0.126.

Regarding TTTCACAGGGAAGAAATCGATG, the sensor-assay potency score (higher = more potent) is -0.836.

As to TAACAACAAGTTGTCCAGCTGA, the sensor-assay potency score (higher = more potent) is 0.191.

Consider TTAACAACAAGTTGTCCAGCTG, for which the sensor-assay potency score (higher = more potent) is -0.0308.
